Molecules are shown by their SMILES. The whole screen tested about 310,000 compounds, of which about 2,600 (0.84%) were called active. What follows is part of a selection rich in actives, with near analogues and random picks from the rest. Unmarked numbers belong to inactive results.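 Rule for the calls: active = fluorescence ratio B-score at or below minus 3 SD of library scores, with starting-brightness B-score within 2 SD (cut at about -4.2 in these data); inactive = the rest.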

Chain of Inward rectifier potassium channel 2 (Mus musculus) (P35561 whole entry, looked up): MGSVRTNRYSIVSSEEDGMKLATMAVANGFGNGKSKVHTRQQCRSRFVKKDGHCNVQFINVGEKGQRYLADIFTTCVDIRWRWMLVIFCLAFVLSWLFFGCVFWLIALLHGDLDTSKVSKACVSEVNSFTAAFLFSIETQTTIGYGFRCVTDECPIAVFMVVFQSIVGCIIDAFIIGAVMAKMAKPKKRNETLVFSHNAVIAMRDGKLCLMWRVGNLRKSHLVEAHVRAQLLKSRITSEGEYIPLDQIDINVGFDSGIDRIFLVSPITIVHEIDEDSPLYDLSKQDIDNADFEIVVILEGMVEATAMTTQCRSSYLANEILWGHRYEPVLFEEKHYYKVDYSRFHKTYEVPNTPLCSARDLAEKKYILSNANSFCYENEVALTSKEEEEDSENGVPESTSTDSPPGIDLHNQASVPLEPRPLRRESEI

This assay addresses Inward rectifier potassium channel 2 (Mus musculus) (UniProt P35561). The assay is described as follows: blocks the mouse Kir2.1 inward-rectifier potassium channel (AID 1672).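 Note: channel flux triggered by added potassium and thallium sulfate stimulus; B-score of peak minus minimum fluorescence over baseline after thallium stimulus; more negative B-score means stronger Kir2.1 block with less thallium influx.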 Conditions: HEK293-Kir2.1, FluxOR thallium flux fluorescence; at 10 µM; hits give low values.
Regarding `CC(C)(c1ccccc1)c1ccc(OCCN2CCCC2)cc1`, the B-score is -6.84 (active).

As to `Cc1nnnn1/C(=C\c1ccccc1)C(=O)OCC(=O)N1CC2(C)CC1CC(C)(C)C2` (stereo not given), the B-score is -4.63 (active). For `COc1ccc(NC(=O)CCC(=O)N2CCN(S(=O)(=O)c3ccc(C)cc3)CC2)c(OC)c1`, the B-score is -0.19.

For `COc1ccc(NC(=O)c2cc(-c3ccc(C)cc3)on2)cc1`, the B-score is 0.92. In the case of `CCOC(=O)c1c(C)[nH]c(C)c1S(=O)(=O)N(C)CC(=O)Nc1ccccc1C`, the B-score was -0.21. As for `COc1cc(CNCc2ccc(OC)c3ccccc23)cc(OC)c1OC`, the figure is -6.99 (active); as for `CCOc1ccc(NS(=O)(=O)c2ccc(C(=O)NC3CCN(Cc4ccccc4)CC3)cc2)cc1`, -0.37; as for `CCOc1ccc(C(C)=O)cc1COC(=O)CNC(=O)c1cccs1`, -0.97. `COc1ccnc2c1c(=O)n(Cc1cccc(F)c1)c(=O)n2C`: the B-score was 0.78. As for `CSc1ccc(CN2C(=O)NC3(CCCCCC3)C2=O)cc1`, the figure is 1.22; as for `CCOc1cc2ccccc2cc1C(=O)Nc1ccccn1`, 1.1; as for `CCCCOc1ccc(C(=O)NCc2ccncc2)cc1`, 0.24. As for `Cc1ccc(S(=O)(=O)NCCC(=O)NNC(=O)C2COc3ccccc3O2)cc1` (stereo not given), the figure is -0.97; as for `CCCC(C(=O)OCCN(CC)CC)(c1ccccc1)c1ccccc1`, -5.06 (active). Turning to `O=C(CCC1CCCCC1)Nc1cc(C(F)(F)F)ccc1N1CCOCC1`, the B-score was -0.88. As for `Cc1ccc(NC(=S)N(CCCN2CCCC2)Cc2cccn2Cc2ccc(Cl)cc2)cc1`, the figure is -8.85 (active); as for `CCOc1ccccc1OCCCNCc1ccccc1`, -3.69; as for `COc1ccc(-c2csc3ncnc(N4CCN(S(=O)(=O)c5cccc(F)c5)CC4)c23)cc1`, 0.02. As for `O=C(NC1CCN(Cc2ccccc2)CC1)c1c(F)cccc1F`, the figure is 0.03; as for `COc1ccc(N(Cc2ccccc2)S(=O)(=O)c2cccc(C(=O)O)c2)cc1`, -0.29. As for `CCCOc1ccc(Cn2ccnc2)cc1[N+](=O)[O-]`, the figure is -0.79; as for `CCCC(=O)C1CCN(Cc2ccccc2)CC1`, -3.46.

With `CC1CN(C(=O)CCC(=O)NCc2cccnc2)c2ccccc2O1` (stereo not given), the B-score was -0.67. As for `COc1ccc(S(=O)(=O)NCC(c2ccc(C)cc2)N2CCN(C)CC2)cc1OC` (stereo not given), the figure is 1.23.

In the case of `Cc1cccc(C(=O)NCC(=O)OCC(=O)N2CC3(C)CC2CC(C)(C)C3)c1` (stereo not given), the B-score was 1.23.

The record behind these values is PubChem BioAssay AID1672 (Johns Hopkins Ion Channel Center, 2009).
